F508del corr – correctors of CFTR F508del function in bronchial epithelial cells; AID 720511; 350,000 compounds, 0.36% hits; activity (quench increase), % at 7.58 µM; CFBE cells, YFP halide quenching; stimulated with forskolin plus potentiator P3; % fluorescence drop versus neutral controls;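 active = mean added fluorescence quench of at least 8% versus neutral control, with both replicates also reaching 8%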;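 also: cells transiently co-express mutant CFTR-F508del with the halide-sensitive YFP; corrector assay measuring rescue of mutant channel to the surface after 24 h compound exposure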
697 NFkB inh – inhibitors of the PMA/ionomycin-induced NF-kB reporter in 697 B cells; 697 B-cell NF-kB luciferase reporter, 16 h; inhibition, % at 4 µM; AID 435022; 330,000 compounds, 0.33% hits; in the data active = inhibition above about 35%
Jurkat NFkB inh – lowers PMA/ionomycin-induced NF-kB signal in Jurkat cells; PMA/ionomycin-induced NF-kB luciferase reporter, luminescence; inhibition, % at 4 µM; 330,000 compounds, 0.53% hits; in the data active = inhibition above about 50%
HIF activator – HIF pathway transcriptional activation; U2OS HRE-luciferase reporter, luminescence; normalized: DMSO 0%, desferrioxamine 100%; activation, % at 7.5 µM (by protocol); 300,000 compounds, 0.32% hits; AID 1910;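 active = mean activation of at least 10% of the iron chelator positive control signal, with at least half of replicates also reaching 10%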
697 NFkB conf – inhibitors of the PMA/ionomycin-induced NF-kB reporter in 697 B cells, retest. 697 B-cell NF-kB luciferase, 16 h. 2,000 compounds, 35% hits. inhibition, % at 4 µM. shares compounds with 697 NFkB inh; in the data active = inhibition mostly above about 28%, no sharp cut-off; inactive = mostly below about 22%
Numbers stand for hits; i = inactive; nt = no result given. Hits are enriched below; roughly 0.93% of the tested compounds scored in any of these assays.

SMILES | F508del corr | 697 NFkB inh | Jurkat NFkB inh | HIF activator | 697 NFkB conf
Cc1ccc(S(=O)(=O)N(C)C[C@@H]2OCCCC[C@@H](C)Oc3ccc(N(C)C)cc3C(=O)N([C@H](C)CO)C[C@H]2C)cc1 | i | nt | nt | nt | nt
COc1ccc(OCc2cccc(C(=O)Nc3cc(C)on3)c2)cc1 | nt | 90.8 | i | i | 77.2
Cn1c(C(=O)NCc2ccccc2)cc2oc3ccccc3c21 | nt | i | i | i | i
Cc1cc(OCC(=O)Nc2ccc(CN3CCCCC3)cc2)ccc1Cl | i | i | i | i | nt
COc1ccc(Cc2nc3ccc(C(=O)NC(C)C)cc3o2)cc1 | i | nt | nt | i | nt
Oc1ccc(N=Nc2ccc3ccccc3c2)cc1 | i | i | i | i | i
CC(C)NC(=O)N[C@H]1CC[C@@H](CCNS(=O)(=O)Cc2ccccc2)O[C@@H]1CO | i | nt | nt | nt | nt
COCC(=O)N1CC2(C1)[C@@H](c1ccc(-c3ccccc3)cc1)[C@H](CO)N2C(C)=O | i | nt | nt | nt | nt
COc1ccc(-c2noc(N3CCC(C(=O)Nc4ccccc4Cl)CC3)n2)cc1 | i | 39.1 | i | i | i
CC(C)NC(=O)N(C)C[C@@H]1Oc2ncc(-c3cccc(C#N)c3)cc2C(=O)N([C@H](C)CO)C[C@H]1C | i | nt | nt | nt | nt
CCN(CC)c1ccc(/C=C2/C(=O)ON=C2C)cc1 | i | 39.5 | i | i | 36.0
Cc1nc2c(-c3ccccc3)cnn2c(N)c1-c1ccccc1 | i | i | i | i | i
Cc1c(CCC(=O)N2CCC(C(=O)O)(c3ccccc3)CC2)c(=O)oc2cc3oc4c(c3cc12)CCCC4 | i | 53.5 | i | i | 37.0
COc1ccc2c3c(n(C)c2c1)[C@@H](CO)N(Cc1ccccc1Cl)CC31CCN(C(C)=O)CC1 | i | nt | nt | nt | nt
COc1cc(/C=N/NC(=O)c2ccc(-n3cccc3)cc2)ccc1O | nt | 42.9 | i | i | i
CC1CCN(C(=O)CCCOc2cc(=O)n(C)c3ccccc23)CC1 | nt | 38.3 | i | i | 37.5
O=C(CCCc1ccccc1)c1ccc2c(c1)OCCO2 | i | i | i | i | i
Cc1cccc(NC(=O)c2ccc(Cl)c(S(=O)(=O)N3CCc4ccccc43)c2)n1 | i | i | i | nt | nt
C[C@@H]1CN([C@H](C)CO)S(=O)(=O)c2ccc(C#Cc3cccnc3)cc2O[C@@H]1CN(C)C | i | nt | nt | nt | nt
CO[C@H]1CN(C)C(=O)c2ccc(NC(=O)Nc3cc(F)ccc3F)cc2OC[C@@H](C)N(C(=O)c2cnccn2)C[C@@H]1C | i | nt | nt | nt | nt
O=C(O)COc1ccccc1-c1nc(-c2ccccc2)c(-c2ccccc2)[nH]1 | i | i | i | i | nt
COc1cccc(NC(=O)C2CCCN(S(=O)(=O)c3cccc4cccnc34)C2)c1 (stereo not drawn) | i | i | i | i | nt
C=CCn1c(C)cc(C(=O)CSc2nc3ccccc3[nH]2)c1C | nt | i | i | i | i
CN1c2ccc(C3=CCCCC3)cc2[C@H]2[C@H](CCN2C(=O)C2CC2)[C@@H]1CO | i | nt | nt | nt | nt
Cc1ccc(NC(=O)C2CCC(CNc3c(N4CCC(C)CC4)c(=O)c3=O)CC2)cc1F (stereo not drawn) | i | 47.5 | i | i | 32.8
SMILES | F508del corr | 697 NFkB inh | Jurkat NFkB inh | HIF activator | 697 NFkB conf
O=C(Cc1ccccn1)NCC[C@H]1CC[C@H](NS(=O)(=O)c2ccc(F)cc2)[C@H](CO)O1 | i | nt | nt | nt | nt
Cc1c(CCC(=O)N[C@@H](C)C(=O)O)c(=O)oc2cc3oc4c(c3cc12)CCCC4 | i | 41.4 | i | i | i
O=S(=O)(c1cnc(Cl)c(Cl)c1)N1CCCc2ccccc21 | nt | 42.6 | i | i | 37.0
COc1ccc(OCc2cccc(C(=O)Nn3cc([N+](=O)[O-])cn3)c2)cc1 | nt | 92.7 | i | i | 83.2
CO[C@@H]1CN(C)C(=O)c2ccc(NC(=O)c3ccc(F)cc3)cc2OC[C@@H](C)N(C(C)=O)C[C@H]1C | i | nt | nt | nt | nt
Fc1cccc(F)c1/C=N/Nc1ccccn1 | i | i | i | i | nt
NC(=S)Nc1ncc(C(F)(F)F)cc1Cl | i | 47.3 | i | i | i
O=C(O)C1CCN(C(=O)COc2ccc3c4c(c(=O)oc3c2)CCCC4)CC1 | i | 37.7 | i | i | i
N#Cc1sc(=O)[nH]c1Cl | i | 41.6 | i | i | i
Cc1nnc2ccc(-c3cccc(NS(=O)(=O)c4ccccc4[N+](=O)[O-])c3)nn12 | i | 40.1 | i | i | i
CN1C(=O)c2cc(NC(=O)Cc3ccccc3)ccc2OC[C@H]2O[C@@H](CC(=O)NCc3ccc(Cl)cc3)CC[C@@H]21 | i | nt | nt | nt | nt
Cc1ccc(C(=O)OCC(=O)N2C(C)CCCC2C)cc1S(=O)(=O)N1CCOCC1 (stereo not drawn) | i | i | i | i | nt
CCCCC(=O)Nc1nc2c(OC)ccc(OC)c2s1 | i | 35.7 | i | i | i
CCOC(=O)CNC(=O)CSc1nnc(NC(=O)c2ccc3c(c2)OCO3)s1 | i | i | i | i | nt
CC(C)CCNC(=O)CCCOc1cc(=O)n(C)c2ccccc12 | nt | 52.4 | i | i | 55.3
O=C(Nc1ccccc1F)N1C[C@@H]2N[C@H](C1)C2c1ccc(/C=C/c2ccccc2)cc1 (stereo partly drawn) | i | nt | nt | nt | nt
CCCS(=O)(=O)Nc1cccc(-c2ccc3nnc(C)n3n2)c1 | i | 38.9 | i | i | 38.5
CC(C)CC#Cc1ccc2c(c1)O[C@@H](CN(C)Cc1ccc(C(=O)O)cc1)[C@H](C)CN([C@@H](C)CO)S2(=O)=O | i | nt | nt | nt | nt
CC(C)C[C@H](NC(=O)c1nc[nH]c1C(=O)N1CCN(C(=O)OC(C)(C)C)CC1)C(=O)OC(C)(C)C | 12.3 | i | i | i | i
CCN1CNC(=S)N(CCc2ccccc2)C1 | i | i | i | i | nt
COCC(=O)Nc1ccc2c(c1)C(=O)N(C)C[C@@H](OC)[C@H](C)CN(C(=O)CC1CC1)[C@@H](C)CO2 | i | nt | nt | nt | nt
COc1ccc(-c2noc(N3CCC(C(=O)Nc4ccc(OC)c(OC)c4)CC3)n2)cc1 | i | 46.7 | i | i | 38.0
COc1cc(-c2nc3n(n2)C(c2ccc(F)cc2)C2=C(CCCC2=O)N3)cc(OC)c1OC (stereo not drawn) | nt | 37.1 | i | i | 33.5
CCOC(=O)CNC(=O)CSc1nnc(NC(=O)c2ccc(C)cc2)s1 | i | 42.6 | i | i | 33.1
Cc1cc(N2CCC(C)CC2)n2ncc(-c3ccccc3)c2n1 | nt | i | i | i | i
SMILES | F508del corr | 697 NFkB inh | Jurkat NFkB inh | HIF activator | 697 NFkB conf
O=C(N/N=C/c1ccccc1O)C(=O)N1CCCCCC1 | i | i | i | i | nt
COc1ccccc1NC(=S)N(Cc1ccco1)Cc1cc2ccc(C)c(C)c2[nH]c1=O | nt | i | i | i | nt
Cc1ccccc1NS(=O)(=O)c1cc2c3c(c1)CC(=O)N3CCC2 | i | i | i | i | nt
CC(C)CC#Cc1ccc2c(c1)O[C@@H](CN(C)C(=O)Cc1ccccc1)[C@@H](C)CN([C@H](C)CO)S2(=O)=O | i | nt | nt | nt | nt
Cc1noc(C)c1NC(=O)Nc1ccc2c(c1)C(=O)N([C@@H](C)CO)C[C@@H](C)[C@H](CN(C)Cc1ccc(C(=O)O)cc1)OCCCC[C@@H](C)O2 | i | nt | nt | nt | nt
O=C(Nc1ncccc1O)c1ccc2c(c1)OCCO2 | i | i | i | 12.5 | i
O=C(C[C@@H]1C[C@@H]2c3cc(NC(=O)c4ccc5c(c4)OCO5)ccc3O[C@@H]2[C@@H](CO)O1)NCCc1ccccc1 | i | nt | nt | nt | nt
COc1ccc2c3c(n(C)c2c1)[C@@H](CO)N(C(=O)Nc1ccc(F)cc1)CC31CCN(C(=O)NC2CCCC2)CC1 | i | nt | nt | nt | nt

Source: PubChem BioAssay
